G9a block: qHTS Assay for Inhibitors of Histone Lysine Methyltransferase G9a; Histone-lysine N-methyltransferase EHMT2 (Homo sapiens), Q96KQ7; G9a H3K9 monomethylation, AlphaScreen, 2 h; Potency, µM (doses to about 102 µM), for the others: top-dose activity, negative = inhibition, actives largely listed as inhibitors; 350,000 compounds, 8.8% hits; AID 504332, 2011; further: on the % scale 0 is the no-effect control and ±100 the full control effect; nearly all actives have a fitted effect of over 75% in size
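AlphaScreen read-out: biotin-H3K9 peptide (500 nM) methylation by 20 nM enzyme with 20 uM SAM, 2 h at room temperature after 15 min compound preincubation; anti-monomethyl H3K9 antibody plus donor/acceptor beads, 10 min dark.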
HP1b binding inh: HTS for Inhibitors of HP1-beta Chromodomain Interactions with Methylated Histone Tails | Chromobox protein homolog 1 (Homo sapiens), P83916 | AlphaScreen HP1-beta / biotin-H3K9me3 peptide binding | Potency, µM (highest dose often 114 µM), without a hit: at the highest dose activity change, negative = inhibition, hits mostly inhibitors | 390,000 compounds, 0.56% hits | AID 540317, 2011; further: nearly all actives have a fitted effect of over 70% in size
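AlphaScreen: HP1-beta (50 nM) preformed 30 min with biotin-H3(1-18)K9me3 peptide (50 nM) in PBS pH 7.4, 0.01% Tween-20. Compound added for 30 min at RT, then streptavidin donor/nickel chelate acceptor beads (10 ug/mL) for 30 min.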
BAZ2B inh: qHTS Assay for Inhibitors of BAZ2B | AlphaScreen BAZ2B-H3K14Ac peptide displacement | Potency, µM (titrated, usually from 114 µM), inactives show at the highest dose activity change, negative = inhibition, usual class: inhibitors | AID 504333, 2011 | 360,000 compounds, 4.4% hits | Bromodomain adjacent to zinc finger domain protein 2B (Homo sapiens), Q9UIF8; further: on the % scale 0 is the no-effect control and ±100 the full control effect; nearly all actives have a fitted effect of over 60% in size
Target sequence (Q9UIF8 whole entry, looked up, the tested form may be a part): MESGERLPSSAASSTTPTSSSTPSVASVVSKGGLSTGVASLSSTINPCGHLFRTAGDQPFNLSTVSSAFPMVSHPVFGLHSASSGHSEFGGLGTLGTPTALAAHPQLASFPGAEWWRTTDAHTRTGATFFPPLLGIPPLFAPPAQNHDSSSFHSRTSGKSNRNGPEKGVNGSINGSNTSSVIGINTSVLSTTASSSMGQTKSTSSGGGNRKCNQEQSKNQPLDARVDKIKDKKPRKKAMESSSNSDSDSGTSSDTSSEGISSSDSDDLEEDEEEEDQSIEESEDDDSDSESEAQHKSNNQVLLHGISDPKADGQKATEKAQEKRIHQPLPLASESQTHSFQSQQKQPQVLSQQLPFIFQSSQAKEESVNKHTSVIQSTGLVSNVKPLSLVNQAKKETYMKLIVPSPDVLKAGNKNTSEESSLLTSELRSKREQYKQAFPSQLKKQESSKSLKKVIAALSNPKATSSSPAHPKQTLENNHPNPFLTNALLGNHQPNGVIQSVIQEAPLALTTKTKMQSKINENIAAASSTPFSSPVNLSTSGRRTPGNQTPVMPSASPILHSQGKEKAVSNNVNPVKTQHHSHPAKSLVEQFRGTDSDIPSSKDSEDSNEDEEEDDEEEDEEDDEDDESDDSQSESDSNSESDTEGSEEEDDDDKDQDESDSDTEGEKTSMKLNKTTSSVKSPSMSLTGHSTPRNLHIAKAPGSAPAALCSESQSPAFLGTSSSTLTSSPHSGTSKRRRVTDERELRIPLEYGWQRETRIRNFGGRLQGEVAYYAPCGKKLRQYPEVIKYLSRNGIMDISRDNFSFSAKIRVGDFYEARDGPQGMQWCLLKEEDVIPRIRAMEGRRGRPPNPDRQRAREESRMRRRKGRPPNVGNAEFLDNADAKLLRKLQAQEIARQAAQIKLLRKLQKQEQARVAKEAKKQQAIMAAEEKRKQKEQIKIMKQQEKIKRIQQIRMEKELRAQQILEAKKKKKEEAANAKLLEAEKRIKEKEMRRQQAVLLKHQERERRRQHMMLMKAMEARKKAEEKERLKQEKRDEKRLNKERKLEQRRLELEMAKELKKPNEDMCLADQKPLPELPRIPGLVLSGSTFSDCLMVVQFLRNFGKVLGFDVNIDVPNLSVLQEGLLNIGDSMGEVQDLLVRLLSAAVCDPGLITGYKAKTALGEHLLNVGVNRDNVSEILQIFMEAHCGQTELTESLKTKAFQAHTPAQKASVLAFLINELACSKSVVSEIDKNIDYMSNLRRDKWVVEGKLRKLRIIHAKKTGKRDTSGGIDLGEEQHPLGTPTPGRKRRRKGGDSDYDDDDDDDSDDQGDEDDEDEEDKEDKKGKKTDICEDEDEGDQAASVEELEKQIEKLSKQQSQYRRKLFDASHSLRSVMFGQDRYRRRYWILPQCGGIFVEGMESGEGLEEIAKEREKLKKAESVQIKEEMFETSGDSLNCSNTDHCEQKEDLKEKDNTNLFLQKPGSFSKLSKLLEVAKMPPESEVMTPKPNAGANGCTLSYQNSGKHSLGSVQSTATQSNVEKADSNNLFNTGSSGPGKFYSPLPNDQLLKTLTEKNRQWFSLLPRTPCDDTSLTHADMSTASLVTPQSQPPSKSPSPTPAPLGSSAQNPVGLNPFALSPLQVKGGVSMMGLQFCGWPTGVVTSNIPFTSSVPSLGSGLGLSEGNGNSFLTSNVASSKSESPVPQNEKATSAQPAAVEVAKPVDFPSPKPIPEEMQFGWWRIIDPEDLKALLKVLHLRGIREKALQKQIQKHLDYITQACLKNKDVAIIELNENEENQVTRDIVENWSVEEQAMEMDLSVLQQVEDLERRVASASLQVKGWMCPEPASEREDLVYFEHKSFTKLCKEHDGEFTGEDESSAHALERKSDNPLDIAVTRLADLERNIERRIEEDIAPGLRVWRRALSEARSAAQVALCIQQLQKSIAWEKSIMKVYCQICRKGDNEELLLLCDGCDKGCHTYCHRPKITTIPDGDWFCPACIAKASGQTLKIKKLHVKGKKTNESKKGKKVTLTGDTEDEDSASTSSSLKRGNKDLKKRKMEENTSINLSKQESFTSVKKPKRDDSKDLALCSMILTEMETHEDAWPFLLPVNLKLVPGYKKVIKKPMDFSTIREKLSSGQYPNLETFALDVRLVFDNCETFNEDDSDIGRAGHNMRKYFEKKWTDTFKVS
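Complex of BAZ2B and biotin-H3K14Ac (50 nM apiece) forms over 30 min at RT, then faces library compounds up to 110 uM for another 30 min; AlphaScreen beads added, 20 min dark incubation, luminescence read.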
JMJD2A Tudor: qHTS Assay for Inhibitors of JMJD2A-Tudor Domain; Potency, µM (series often up to 114 µM), inactives show at the top dose activity change, negative = inhibition, usual class: inhibitors; AID 504339, 2011; AlphaScreen JMJD2A-Tudor / H3K4me3 peptide binding; 390,000 compounds, 4.4% hits; further: on the % scale 0 is the no-effect control and ±100 the full control effect; nearly all actives have a fitted effect of over 50% in size
GLS inhibitor: qHTS for Inhibitors of Glutaminase (GLS) | Potency, µM (titrated, usually from 45.5 µM), inactives show top-dose activity change, negative = inhibition, actives largely listed as inhibitors | Glutaminase kidney isoform, mitochondrial (Homo sapiens), O94925 | 410,000 compounds, 0.21% hits | GLS enzymatic activity, qHTS titration; further: on the % scale 0 is the no-effect control and ±100 the full control effect
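hKGA in 45 mM KH2PO4 (pH 8.2), 0.02% Tween-20 with compound, then 1mM L-Glutamine (stock as added) plus glutamate oxidase/HRP/Amplex red coupling mix. Fluorescence read initially and after 30 min at RT; signal change reflects glutamate formation.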
Active calls of the source: *; ? = inconclusive; . = no result given; ! = not active in a repeat; [ ] = remark or other dose. Hits are enriched below; roughly 10% of the tested compounds scored in any of these assays. The call rests on the fitted dose curve; in most records, active means well fitted curve in the direction sought with a large enough effect; inconclusive means small, poorly fitted or top-dose-only effect, or another doubt; inactive means no such curve, though single readings can be large; an effect the other way counts as inactive or inconclusive. Potency means the concentration at half of the fitted maximal effect.

SMILES	G9a block	HP1b binding inh	BAZ2B inh	JMJD2A Tudor	GLS inhibitor
O=C1C2CCCCN2C(=O)N1CCCCN1CCN(c2ccc(F)cc2)CC1 (centres undefined)	24%[0.501 µM]	46%	-1%	-11%	10%
CC(C)(C)c1ccc(OCC(=O)N/N=C/C2CC=CCC2)cc1 (centres undefined)	36%	42%	.	-7%	-8%
O=C(CCCCC(=O)NNC(=O)COc1ccccc1)NNC(=O)COc1ccccc1	35µM*	21%	-19%	-5%	-1%
CCN(CC)c1ccc(NC(=O)Cn2ncc3c(C)n(Cc4ccccc4F)c(C)c3c2=O)c(C)c1	?	29%	0%	-7%	1%
Cc1ccc(Cl)cc1NC(=O)COC(=O)c1ccc(N2CCCC2)c([N+](=O)[O-])c1	38%[59 µM]	.	-4%	.	.
COc1ccc(CNC(=O)CN(Cc2ccc(Cl)cc2)C(=O)c2csnn2)cc1	9%	-11%	-10%	-6%	-9%
COc1cc(NC(=O)Nn2cnnc2)cc(OC)c1OC	45µM*	3%	3%	-10%	7%
COc1ccccc1NC(=O)C1(C)Cc2ccccc2C(=O)O1 (centres undefined)	50µM*	26%	-4%	-3%	2%
COc1cccc2cc(C(=O)C3=C(O)C(=O)N(CCN4CCOCC4)C3c3ccc(C(C)(C)C)cc3)oc12 (centres undefined)	32µM*	-10%	-29%	56µM*	-5%
COc1cc(NC(=O)c2ccc(NC3=NC4CS(=O)(=O)CC4S3)cc2)cc(OC)c1 (centres undefined)	.	26%	2%	-15%	10%
COc1cc(C2CC(=O)N3CN(Cc4ccco4)CSC3=C2C#N)ccc1OCc1ccccc1 (centres undefined)	1.3µM*	?	45µM*	22µM*	-17%
CCOC(=O)CN1C(=O)C2Cc3ccccc3CN2C1=S (centres undefined)	20µM*	?	-20%	-12%	3%
Cc1nn(-c2cc(N3CCCCC3)ccc2[N+](=O)[O-])c(=O)c2ccccc12	?	-5%	-18%	?	-1%
COc1ccc2c(c1)c(N1CCCC1=O)c(C(=O)Nc1cc(C)c(Cl)cc1OC)n2C	-37%[59 µM]	-1%	?	-16%	-15%
Cc1ccc(S(=O)(=O)N2CCCC2)cc1C(=O)NCCN1CCOCC1	79µM*	28%	?	-7%	-10%
CC(=O)NCCc1c[nH]c2ccc(O)cc12	11µM*!	35%	.	-9%	74%
CC(OC(=O)CCCC(=O)Nc1ccc(F)cc1)C(=O)c1ccccc1 (centres undefined)	20%	28%	-9%	2%	3%
Cc1ccc2c(Cl)c(Cc3ccccc3)c(=S)[nH]c2n1	.	?	.	32µM*	-4%
CN(/N=C/c1ccc(-c2ccc([N+](=O)[O-])cc2)o1)c1ccccc1	-5%	?	-36%	25µM*	1%
CC(=O)N1CCN(Cc2nc3cc(NC(=O)c4ccc(Cl)cc4)ccc3n2C)CC1	?	26%	?	-10%	4%
CNC(=O)c1c(NC(=O)C2=COCCO2)sc2c1CCN(C(=O)OC)C2	4%	29%	-9%	-12%	0%
Cc1ccc2c(C)c(C(=O)NCC(c3ccc(Cl)cc3)N3CCOCC3)oc2c1 (centres undefined)	13µM*	1%	?	-25%	0%
CCc1ccc(-n2c(SCC(=O)Nc3ccc(C(=O)O)cc3)nnc2-c2ccncc2)cc1	1%	57%	-11%	-6%	-12%
COc1cc(/C=C2/C(=O)NN(c3cccc(C)c3)C2=O)cc([N+](=O)[O-])c1O	35µM*	?	40µM*	56µM*	-29%
CCCCCSc1ncccc1C(=O)O	?	16%	-3%	-4%	-1%
SMILES	G9a block	HP1b binding inh	BAZ2B inh	JMJD2A Tudor	GLS inhibitor
COc1cccc(CN2CCN(C(=O)c3ccc(-c4ccccc4)cc3)CC2)c1	13µM*	32µM*	50µM*	2.2µM*	8%
O=C1CN(Cc2ccccc2)C(=NCc2ccco2)S1	-21%[59 µM]	-14%	?	79µM*	1%
Cc1ccc(C2C3=C(CC(C)(C)CC3=O)NC3=C2C(=O)c2ccccc23)cc1 (centres undefined)	14µM*	?	32µM*	50µM*	-5%
CCC(CC)N1CCN(C(=O)c2cc(OC)c(OC)c(OC)c2)CC1	.	?	?	50µM*	8%
O=C(CSc1ncnc2nc[nH]c12)c1ccc2ccccc2c1	-12%[59 µM]	17%	-22%	79µM*	2%
CCN1C(=O)C(O)(CC(=O)c2cc(C)ccc2C)c2ccccc21 (centres undefined)	-19%[2.33 µM]	14%	2%	-10%	4%
Cc1cccnc1NC(=O)c1ccc(S(=O)(=O)NCc2ccco2)cc1	-30%	40%	1%	-15%	-5%
Cc1cccc(OCCSc2nnc(-c3ccoc3C)n2C)c1	?	27%	-33%	-16%	7%
Cc1nonc1CN(C)C(=O)CC1C(=O)NCCN1Cc1c(F)cccc1Cl (centres undefined)	7%	38%	1%	-17%	2%
O=C(Nc1ccc(S(=O)(=O)NC2=NCCCCC2)cc1)c1cccc(S(=O)(=O)N2CCOCC2)c1	.	20%	.	-4%	-1%
COc1ccc(CNCc2ccncc2)c(OC)c1	.	29%	27%	-13%	0%
CCn1c(=N)c(C(=O)NC2CCCC2)cc2c(=O)n3ccccc3nc21	-8%[59 µM]	10%	4%	-13%	-6%
CCOC(=O)N1CCC2(CC1)C(C#N)=C(N)OC1=C2C(=O)CCC1	12%	9%	-1%	-12%	0%
COc1ccc(N2CCN(CCCNC(=O)C3CCCN(S(=O)(=O)c4cnc[nH]4)C3)CC2)cc1 (centres undefined)	50µM*	38%	6%	?	28%
COc1ccc(C(=O)N2CCN(c3nc(C4CC4)nc4sc(C)c(C)c34)CC2)cc1	40µM*	-20%	?	?	2%
S=C(NCc1ccco1)Nc1ccccc1	8%	11%	-18%	-12%	-10%
COc1cc(C2Nc3ccccc3C(=O)N2c2ccccc2OC)ccc1O (centres undefined)	-54%[2.33 µM]	7%	?	-26%	33%
C=CCOC(=O)c1cc(-c2ccc(/C=C3\C(=O)NC(=O)C(C#N)=C3C)o2)ccc1Cl	8.9µM*	-97%	35µM*	50µM*	-28%
O=C(Cc1ccccc1)NCc1n[nH]c(=S)n1-c1ccc(Br)cc1	?	8%	-18%	?	?
O=C(CCC(=O)N1CC2CCCN2c2ccccc21)NCc1ccccc1F (centres undefined)	-26%[59 µM]	35%	-32%	45µM*	9%
